Measured values taken from PubChem BioAssay (Tox21).
Where “and” joins values, the source holds several entries; their conditions need not be identical. Equal values may be shown once. Inconclusive results are not listed. More than one record can exist for a structure, and the calls need not agree. Calls of active or inactive are those of the source. Calls follow the shape of the full dose curve.

Experiments:
[1] = molecular target: Acetylcholinesterase (Homo sapiens) (UniProt P22303); assay: Acetylcholinesterase (AChE) small molecule antagonists: colormetric cell-based qHTS assay (AID 1347395); also: nearly all actives have a fitted effect of over 30% in size; also: potency is read from the fitted curve at half-maximal effect
Chain of Acetylcholinesterase (Homo sapiens) (P22303 whole entry, looked up): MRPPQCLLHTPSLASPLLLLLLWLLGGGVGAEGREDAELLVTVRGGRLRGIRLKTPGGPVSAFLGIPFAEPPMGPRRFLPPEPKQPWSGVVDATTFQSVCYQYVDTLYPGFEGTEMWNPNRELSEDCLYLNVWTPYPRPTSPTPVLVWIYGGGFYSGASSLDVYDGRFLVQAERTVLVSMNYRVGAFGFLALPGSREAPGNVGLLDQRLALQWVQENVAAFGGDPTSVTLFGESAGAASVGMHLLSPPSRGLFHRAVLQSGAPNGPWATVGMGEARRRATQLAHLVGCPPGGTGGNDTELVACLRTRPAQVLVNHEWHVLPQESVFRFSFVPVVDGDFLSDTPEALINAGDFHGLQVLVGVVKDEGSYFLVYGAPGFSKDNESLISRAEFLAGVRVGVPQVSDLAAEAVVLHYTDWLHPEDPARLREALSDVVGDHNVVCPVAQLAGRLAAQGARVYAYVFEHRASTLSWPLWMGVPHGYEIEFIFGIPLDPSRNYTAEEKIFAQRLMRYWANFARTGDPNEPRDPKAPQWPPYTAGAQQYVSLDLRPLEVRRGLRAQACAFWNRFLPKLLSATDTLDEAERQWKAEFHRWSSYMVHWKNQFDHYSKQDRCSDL
In short: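 Homogeneous whole-cell format. SH-SY5Y cells seeded overnight, dosed with compound (30 min, 37 C, 5% CO2), then given DTNB/acetylthiocholine cocktail for 90 min at 37 C; colorimetric signal.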

[2] = molecular target: Acetylcholinesterase (Homo sapiens) (UniProt P22303); assay: Acetylcholinesterase (AChE) small molecule antagonists: enzyme-based qHTS assay (AID 1347397); details: Potency: AChE enzyme activity inhibition; outcome: AChE enzyme activity inhibition; also: nearly all actives have a fitted effect of over 55% in size; also: potency is read from the fitted curve at half-maximal effect
In short: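 Compound or DMSO vehicle was pin-transferred onto recombinant human AChE (50 mU/mL as dispensed) and left 30 min at room temperature. Acetylthiocholine with DTNB then started the reaction, read colorimetrically 10 min later.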

[3] = molecular target: Acetylcholinesterase (Homo sapiens) (UniProt P22303); assay: Acetylcholinesterase (AChE) small molecule antagonists: fluorescence cell-based qHTS assay (AID 1347398); details: Potency: AChE activity; outcome: AChE activity; also: nearly all actives have a fitted effect of over 50% in size; also: potency is read from the fitted curve at half-maximal effect
In short: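 Using neuroblastoma SH-SY5Y cells as the enzyme source, test chemicals are preincubated 30 min at 37 C; AChE-driven acetylthiocholine cleavage is then quantified by thiocholine-dependent Thiolite Green fluorescence after 40 min at room temperature.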

[4] = molecular target: Acetylcholinesterase (Homo sapiens) (UniProt P22303); assay: Acetylcholinesterase (AChE) small molecule antagonists: enzyme-based qHTS assay with human liver microsomes (AID 1347399); details: Potency: qHTS inhibition; outcome: qHTS inhibition; also: nearly all actives have a fitted effect of over 60% in size
In short: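 Recombinant human AChE (50 mU/mL in the enzyme mix) and human liver microsomes (0.25 mg/mL final) were preincubated with compound and NADPH (0.25 mg/mL final) for 30 min at 37 C. Acetylthiocholine/DTNB was then added; thiocholine was read colorimetrically after 10 min at room temperature.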
% is scaled to controls: 0 for no effect and ±100 for the full control effect.

O=c1[nH]sc2cc(Cl)ccc12
inactive: Potency [1] | Potency [2] | Potency [3] | Potency [4]

CC1=CC(=O)CC(C)(C)C1
inactive: Potency [1] | Potency [2] | Potency [3] | Potency [4]

O=C(O)C1(C(=O)O)CCC1.[NH2-].[NH2-].[Pt+2]
active: Potency [2] 21.9 µM
inactive: Potency [1] | Potency [3] | Potency [4]

C=C(C)C(=O)OCCC[Si](OC)(OC)OC
inactive: Potency [1] | Potency [2] | Potency [3] | Potency [4]

O=C(C(=O)c1ccc(Br)cc1)c1ccc(Br)cc1
inactive: activity, negative = inhibition [1] 1.28% [at 23.6 µM] | activity change, negative = inhibition [2] 1.82% [at 23.6 µM] | activity change, negative = inhibition [3] -2.19% [at 23.8 µM] | activity change, negative = inhibition [4] -3.65% [at 23.6 µM]

CC(C)(C)C1CCCCC1O (stereo not given)
inactive: Potency [1] | Potency [2] | Potency [3] | Potency [4]

CCCCOCCOCCOCCO
inactive: Potency [1] | Potency [2] | Potency [3] | Potency [4]

CCCCC(=O)O
inactive: Potency [1] | Potency [2] | Potency [3] | Potency [4]

CC(=O)Oc1ccc(C)cc1
inactive: Potency [1] | Potency [2] | Potency [3] | Potency [4]

C[Si](C)(C)Cl
inactive: Potency [1] | Potency [2] | Potency [3] | Potency [4]

CC1=NN(c2cc(Cl)c(S(=O)(=O)O)cc2Cl)C(=O)C1N=Nc1ccc(S(=O)(=O)O)cc1 (stereo not given)
inactive: Potency [1] | Potency [2] | Potency [3] | Potency [4]

O=Cc1ccc(CO)o1
inactive: Potency [1] | Potency [2] | Potency [3] | Potency [4]

COC(=O)N/N=C/c1c[n+]([O-])c2ccccc2[n+]1[O-]
inactive: Potency [1] | Potency [2] | Potency [3] | Potency [4]

C[C@]12CCC(=O)C=C1CC[C@@H]1[C@@H]2CC[C@@]2(C)[C@H]1CC[C@]2(O)C(=O)CO
inactive: Potency [1] | Potency [2] | Potency [3] | Potency [4]

O=C(Cn1ccnc1[N+](=O)[O-])NCc1ccccc1
inactive: Potency [1] | Potency [2] | Potency [3] | Potency [4]

O=C(Nc1cccc(C2=NCCN2)c1)Nc1cccc(C2=NCCN2)c1
inactive: activity change, negative = inhibition [4] -3.93% [at 23.6 µM]
active: Potency [1] 3.79 µM | Potency [2] 10.7 µM | Potency [3] 2.13 µM

CC1(C)OC[C@@H](COC(=O)CCc2ccc(OC[C@@H](O)CNCCNC(=O)N3CCOCC3)cc2)O1
inactive: Potency [1] | Potency [2] | Potency [3] | Potency [4]

O=C(O)c1ccccc1C(=O)OCc1ccccc1
inactive: Potency [1] | Potency [2] | Potency [3] | Potency [4]

O=S(=O)(O)c1ccc(O)c2ncccc12
inactive: Potency [1] | Potency [2] | Potency [3] | Potency [4]

COc1ccc(N)c(OC)c1
inactive: Potency [1] | Potency [2] | Potency [3] | Potency [4]

COc1ccc2c(c1)c(CC(=O)O)c(C)n2C(=O)c1ccc(Cl)cc1
inactive: Potency [1] | Potency [2] | Potency [3] | Potency [4]

O=C(O)C(=O)Nc1cccc(-c2nn[nH]n2)c1
inactive: Potency [1] | Potency [2] | Potency [3] | Potency [4]

CC(C)(C)C(=O)C(Oc1ccc(Cl)cc1)n1ccnc1 (stereo not given)
inactive: Potency [1] | Potency [2] | Potency [3] | Potency [4]

CCOc1ccccc1OCC1CNCCO1 (stereo not given)
inactive: outcome [1] | outcome [2] | outcome [3] | outcome [4]

COCCOCCOCCOCCO
inactive: Potency [1] | Potency [2] | Potency [3] | Potency [4]

CC1(C)O[C@@H]2C[C@H]3[C@@H]4C[C@H](F)C5=CC(=O)C=C[C@]5(C)[C@@]4(F)[C@@H](O)C[C@]3(C)[C@]2(C(=O)CO)O1
inactive: Potency [1] | Potency [2] | Potency [3] | Potency [4]

c1ccc(COCc2ccccc2)cc1
inactive: Potency [1] | Potency [2] | Potency [3] | Potency [4]

CC1=C(O)C(=O)CO1
inactive: Potency [1] | Potency [2] | Potency [3] | Potency [4]

O=S(=O)(O)CO
inactive: Potency [1] | Potency [2] | Potency [3] | Potency [4]

CC(C)c1ccc2cc(C(C)C)ccc2c1
inactive: Potency [1] | Potency [2] | Potency [3] | Potency [4]

O=Cc1ccccc1C=O
inactive: Potency [1] | Potency [2] | Potency [3] | Potency [4]

C=COCC1CCC(CO)CC1 (stereo not given)
inactive: Potency [1] | Potency [2] | Potency [3] | Potency [4]

O=C1OC(O)C(C(Cl)Cl)=C1Cl (stereo not given)
inactive: Potency [1] | Potency [2] | Potency [3] | Potency [4]

COc1cc(CNC(=O)CCCC/C=C/C(C)C)ccc1O
inactive: Potency [1] | Potency [2] | Potency [3] | Potency [4]

CC(C)=CC(C)(C)C
inactive: Potency [1] | Potency [2] | Potency [3] | Potency [4]

O=C1OC2(c3ccccc31)c1ccc(O)c(Br)c1Oc1c2ccc(O)c1Br
inactive: Potency [1] | Potency [2] | Potency [3] | Potency [4]

O=S(=O)(O)c1cc(O)c(O)c(S(=O)(=O)O)c1
inactive: Potency [1] | Potency [2] | Potency [3] | Potency [4]

c1ccc2[nH]cnc2c1
inactive: Potency [1] | Potency [2] | Potency [3] | Potency [4]

CNC(=O)NC
inactive: Potency [1] | Potency [2] | Potency [3] | Potency [4]

OCC1CC2CC1C1CCC(CO)C21 (stereo not given)
inactive: Potency [1] | Potency [2] | Potency [3] | Potency [4]

CCCCN(CCN(CCCC)C(=O)N1CCOCC1)C(=O)N1CCOCC1
inactive: Potency [1] | Potency [2] | Potency [3] | Potency [4]

CC(=O)[C@@]1(O)CC[C@H]2[C@@H]3C[C@H](C)C4=CC(=O)C=C[C@]4(C)[C@@]3(F)[C@@H](O)C[C@@]21C
inactive: Potency [1] | Potency [2] | Potency [3] | Potency [4]

CC(CC(=O)O)CC(C)(C)C (stereo not given)
inactive: Potency [1] | Potency [2] | Potency [3] | Potency [4]

CC(C)CCCCCCOC(=O)c1ccc(C(=O)OCCCCCCC(C)C)c(C(=O)OCCCCCCC(C)C)c1
inactive: Potency [1] | Potency [2] | Potency [3] | Potency [4]

CCOc1ccc(OCC)c(Cl)c1
inactive: Potency [1] | Potency [2] | Potency [3] | Potency [4]

CCOC(=O)O[C@H](C)OC(=O)c1ccc2c(c1)cc(C(=O)NC1CCN(C(C)C)CC1)n2Cc1cc(-c2ccc(Cl)s2)on1
inactive: Potency [1] | Potency [2] | Potency [4]
active: Potency [3] 41.8 µM

c1ccc(CC2=NCCN2)cc1
inactive: Potency [1] | Potency [2] | Potency [3] | Potency [4]

Cc1c(C(=O)O)cccc1[N+](=O)[O-]
inactive: Potency [1] | Potency [2] | Potency [3] | Potency [4]

Nc1nc2ccc([N+](=O)[O-])cc2s1
inactive: Potency [1] | Potency [2] | Potency [3] | Potency [4]

CC[Si](OC(C)=O)(OC(C)=O)OC(C)=O
inactive: Potency [1] | Potency [2] | Potency [3] | Potency [4]

O=Cc1ccc(C(=O)O)cc1
inactive: Potency [1] | Potency [2] | Potency [3] | Potency [4]

CCCCCCC(=O)O
inactive: Potency [1] | Potency [2] | Potency [3] | Potency [4]

Nc1nc(=S)c2[nH]cnc2[nH]1
21.9 µM (active) and inactive: Potency [1]
inactive: Potency [2] | Potency [3] | Potency [4]

Cc1cccc(OCC(O)CNC(C)(C)C)c1C (stereo not given)
inactive: Potency [1] | Potency [2] | Potency [3] | Potency [4]

CCN(CCC#N)c1ccc(N=Nc2c(Cl)cc([N+](=O)[O-])cc2Cl)cc1
inactive: Potency [1] | Potency [2] | Potency [3] | Potency [4]

CC1=C2[C@@H]([C@H](C)CC[C@H]2/C=C(\C)C(=O)O)[C@H](O)C1
inactive: Potency [1] | Potency [2] | Potency [3] | Potency [4]

CCCCC(CC)COC(=O)COc1cc(Cl)c(Cl)cc1Cl (stereo not given)
inactive: Potency [1] | Potency [2] | Potency [3] | Potency [4]

CCc1cnc(C(=O)O)c(C(=O)O)c1
inactive: Potency [1] | Potency [2] | Potency [3] | Potency [4]

CC(C)c1nc(CN(C)C(=O)N[C@H](C(=O)N[C@@H](Cc2ccccc2)C[C@H](O)[C@H](Cc2ccccc2)NC(=O)OCc2cncs2)C(C)C)cs1
inactive: Potency [1] | Potency [2] | Potency [3] | Potency [4]

Cc1cc2nc3c(=O)[nH]c(=O)nc-3n(C[C@H](O)[C@H](O)[C@H](O)CO)c2cc1C
inactive: Potency [2] | Potency [3] | Potency [4]
active: Potency [1] 35.2 µM and 33 µM
